Measurements taken from PubChem BioAssay (NCI).
Compounds without any hit were thinned out: in the full panel of roughly 83,000, 20% have a hit.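 Testing used 96-well plates and a 48-hour single-concentration exposure. Example: -40 means 40% of the starting cells died.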 Values without a mark were called inactive. Active and inactive are the calls of the source. How the source made its calls: active means growth percent below 10; inactive means the rest.

Assays:
Assay in all cases: NCI-60 one-dose screen, 48 h (100 = growth as untreated, 0 = no growth, -100 = all killed)
Conditions in all cases: 10 µM unless noted
[1] = tested on: SR leukemia
[2] = tested on: RPMI-8226 leukemia
[3] = tested on: OVCAR-5 ovarian
[4] = tested on: OVCAR-4 ovarian
[5] = tested on: IGROV1 ovarian
[6] = tested on: OVCAR-3 ovarian
[7] = tested on: HS 578T breast
[8] = tested on: NCI/ADR-RES ovarian
[9] = tested on: T-47D breast
[10] = tested on: BT-549 breast
[11] = tested on: MDA-MB-435 melanoma
[12] = tested on: SW-620 colon
[13] = tested on: MCF7 breast
[14] = tested on: HCT-116 colon
[15] = tested on: HCC-2998 colon
[16] = tested on: KM12 colon
[17] = tested on: OVCAR-8 ovarian
[18] = tested on: SK-OV-3 ovarian

SMILES	growth [1]	growth [2]	growth [3]	growth [4]	growth [5]	growth [6]	growth [7]	growth [8]	growth [9]	growth [10]	growth [11]	growth [12]	growth [13]	growth [14]	growth [15]	growth [16]	growth [17]	growth [18]
C=C(C)[C@@H]1CC[C@]2(C(=O)O)CC[C@]3(C)[C@H](CC[C@@H]4[C@@]5(C)C[C@@H](CC#Cc6ccc(C(F)(F)F)cc6)[C@H](O)C(C)(C)[C@@H]5CC[C@]43C)[C@@H]12	15.6%	9.12% (active)	52%	1.55% (active)	19.5%	-3.44% (active)	24.1%	76.1%	19%	36.7%	-31.8% (active)	15%	8.54% (active)	11.4%	18.2%	15.3%	–	–
CC1=C(C#N)C(=O)NC(C)C1 (stereo not given)	110%	–	95.5%	110%	105%	103%	97.2%	102%	91.4%	101%	107%	106%	101%	110%	79.8%	107%	102%	103%
CCN1C(=O)N(CC)C2C1NN=c1s/c(=C\c3cccnc3)c(=O)n12 (stereo not given)	15.1%	47.5%	42.1%	44.1%	30.7%	-22.9% (active)	19.7%	16.2%	53.4%	57.3%	-46.6% (active)	26.5%	21.7%	15.8%	26.8%	19.5%	–	42.7%
Cc1ccc(-c2cc3nc(C(Cl)Cl)nc(-c4ccccc4C)n3n2)cc1	17.7%	48.1%	92.7%	74.9%	83.7%	22.4%	82.2%	60.3%	49.7%	88.7%	-2.12% (active)	46.1%	70.3%	49.6%	81.8%	26.1%	–	–
N=C(N)c1ccc(-c2ccc(-c3ccc(-c4cccs4)s3)s2)cc1	81.6%	61%	97.8%	90.7%	96.2%	94.7%	99.3%	98.6%	76%	99.5%	103%	99.6%	84%	93.6%	98.7%	96.8%	–	–
COc1ccc(/C=N\NC(=O)CN2CCN(c3cc4c(cc3F)c(=O)c(C(=O)N/N=C/c3ccc(OC)c(OC)c3)cn4C3CC3)CC2)cc1OC	3.52% (active)	4.84% (active)	26.4%	-2.98% (active)	4.1% (active)	-5.57% (active)	-4.8% (active)	100%	3.79% (active)	-11.1% (active)	-49.7% (active)	4.64% (active)	–	13.3%	-10.8% (active)	7.04% (active)	–	17.1%
Brc1cccc(-c2cc(-c3ccc4nccnc4c3)[nH]n2)c1	33.8% [25 µM]	20.3% [25 µM]	38.2% [25 µM]	48.3% [25 µM]	27.8% [25 µM]	4.18% [25 µM] (active)	13.7% [25 µM]	2.03% [25 µM] (active)	34.5% [25 µM]	65.5% [25 µM]	-54.1% [25 µM] (active)	28.1% [25 µM]	14.1% [25 µM]	9.21% [25 µM] (active)	40.2% [25 µM]	14.7% [25 µM]	–	33.2% [25 µM]
FC(F)(F)c1cccc(-c2cn3c(ccc4ccccc43)n2)c1	95.1%	–	102%	97.7%	81.5%	97.2%	104%	92.6%	46.5%	91.1%	100%	89.5%	41%	88%	105%	91%	94.8%	85.7%
CCCCN(CCCC)C(=O)CC	102%	115%	106%	108%	115%	113%	149%	103%	124%	–	–	110%	93.3%	102%	107%	106%	–	122%
CN1CCN(CCCOc2ccc3nc(Nc4ccc(Cl)c(C(F)(F)F)c4)ccc3c2)CC1	2.08% (active)	–	72.1%	66.6%	46.2%	59.3%	46%	62.8%	76.7%	102%	59.6%	0.0049% (active)	27.1%	26.3%	6.68% (active)	28.8%	73.6%	91.4%
O=[N+]([O-])c1cc(Cl)c2[nH]c3c(Cl)cc([N+](=O)[O-])cc3c2c1	2.53% (active)	3.11% (active)	9.08% (active)	-24.8% (active)	9.12% (active)	16.8%	–	6.85% (active)	4.93% (active)	-0.691% (active)	-2.12% (active)	5.45% (active)	–	2.09% (active)	34.8%	–	–	-11.9% (active)
Brc1cccc(-c2cc(-c3ccc4c(c3)OCCCO4)[nH]n2)c1	41.7% [25 µM]	57.2% [25 µM]	63% [25 µM]	68.1% [25 µM]	46.8% [25 µM]	48.7% [25 µM]	71.1% [25 µM]	22.1% [25 µM]	29.2% [25 µM]	72.8% [25 µM]	-7% [25 µM] (active)	31.8% [25 µM]	23.2% [25 µM]	51.4% [25 µM]	75.6% [25 µM]	20% [25 µM]	–	53.1% [25 µM]
COc1ccc(C(=O)c2cc(OC)c(OC)c(OC)c2OC)cc1O	26.4%	–	92.8%	83.9%	57.4%	-21.8% (active)	16.3%	-8.84% (active)	44.8%	39.8%	-24% (active)	20.5%	17.5%	17.9%	58.6%	20.8%	61.3%	20.1%
COc1ccc(-c2cc(-c3ccccc3)nc(SCCCC(=O)NO)n2)cc1OC	4.39% (active)	–	11%	6.41% (active)	15.6%	-22.7% (active)	–	-12.3% (active)	2.62% (active)	–	9.02% (active)	12.5%	4.19% (active)	5.58% (active)	34.7%	13.1%	5.05% (active)	-0.339% (active)
C=C(C)[C@@H]1C[C@@H]2Cc3cc(Cl)ccc3N1O2	90.5%	–	83.5%	89.4%	120%	116%	95.9%	100%	106%	99.6%	–	96.7%	100%	96.1%	99.1%	105%	108%	108%
c1ccc(-c2nc(N3CCNCC3)c3nc(-c4ccccc4)oc3n2)cc1	0.501% (active)	–	-1.51% (active)	-65.1% (active)	-83.6% (active)	-90.6% (active)	88.9%	-69.2% (active)	-56.6% (active)	97.5%	-93.7% (active)	-78.8% (active)	-69.2% (active)	-89.4% (active)	-90.3% (active)	-86.1% (active)	-30.5% (active)	–
CC12CCC3C4(C)COC(c5ccco5)OC4CCC3(C)C1CC(C1=CCOC1=O)O2 (stereo not given)	95.7%	–	99.8%	103%	93.8%	105%	–	98.5%	101%	–	103%	107%	98.9%	104%	105%	103%	108%	121%
C/C=C/C1=CN2C(=O)c3cc(OC4OC(C)C(NC)C(C)(O)C4O)c(C)cc3N=C[C@@H]2C1 (stereo not given in full)	-11.8% (active)	–	9.87% (active)	6.47% (active)	-8.52% (active)	0.104% (active)	-7.59% (active)	-7.51% (active)	-4.57% (active)	-41.2% (active)	-63.1% (active)	-0.311% (active)	3.78% (active)	3.87% (active)	–	-41.4% (active)	12.2%	3.83% (active)
